ELG1 DNA repair: qHTS screen for small molecules that inhibit ELG1-dependent DNA repair in human embryonic kidney (HEK293T) cells expressing luciferase-tagged ELG1 | HEK293T ELG1-luciferase reporter, luminescence, 16 h; DNA damage induced by 5-fluorouridine | Potency, µM (highest dose often 46.1 µM), for inactives: top-dose activity change, negative = inhibition, usual class: inhibitors | AID 504467, 2011 | 330,000 compounds, 2.3% hits; further: on the % scale 0 is the no-effect control and ±100 the full control effect; nearly all actives have a fitted effect of over 55% in size
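HEK293T cells expressing luciferase-tagged ELG1 (2,000/well) received 5-Fluorouridine plus compound or DMSO for 16 hr at 37 °C. Luciferase was read by ONE-Glo luminescence after 30 min at room temperature.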
FLuc modulator: qHTS profiling assay for firefly luciferase inhibitor/activator using purifed enzyme and Km concentrations of substrates (counterscreen for miR-21 project) | 360,000 compounds, 6.9% hits | purified FLuc, Km substrates, luminescence inhibition | Luciferin 4-monooxygenase (Photinus pyralis), P08659 | Potency, µM (doses to about 57.5 µM), for the others: at the highest dose activity change, negative = inhibition, most hits filed as inhibitors;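 further: plate controls were vehicle for no effect and reference inhibitor for full effect; nearly all actives have a fitted effect of over 55% in size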
Target sequence (P08659 whole entry, looked up): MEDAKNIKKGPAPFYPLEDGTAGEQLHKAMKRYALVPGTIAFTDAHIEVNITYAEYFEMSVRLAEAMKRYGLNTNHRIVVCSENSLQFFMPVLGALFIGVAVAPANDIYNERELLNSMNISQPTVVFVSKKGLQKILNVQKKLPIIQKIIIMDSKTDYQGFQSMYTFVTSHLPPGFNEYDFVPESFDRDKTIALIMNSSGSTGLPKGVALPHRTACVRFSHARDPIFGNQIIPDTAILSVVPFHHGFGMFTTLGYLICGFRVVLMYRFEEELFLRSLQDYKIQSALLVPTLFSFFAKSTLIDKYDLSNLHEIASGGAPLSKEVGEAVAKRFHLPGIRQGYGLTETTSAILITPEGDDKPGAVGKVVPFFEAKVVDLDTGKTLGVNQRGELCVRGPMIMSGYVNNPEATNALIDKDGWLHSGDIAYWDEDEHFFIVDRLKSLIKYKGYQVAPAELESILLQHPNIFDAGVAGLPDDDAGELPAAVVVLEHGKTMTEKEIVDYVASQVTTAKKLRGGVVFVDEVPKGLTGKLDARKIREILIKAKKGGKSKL
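Purified P. pyralis luciferase (10nM final) with 10uM D-luciferin and 10uM ATP (Km levels) in 50mM Tris acetate pH 7.5, 10mM Mg acetate, 0.01% Tween-20, 0.05% BSA; qHTS 6-point titration, ~60 µM downward; luminescence read.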
NPC1 promoter act: qHTS Assay for NPC1 Promoter Activators; Huh7 NPC1 promoter luciferase reporter, 24 h; Potency, µM (titrated, usually from 9.22 µM), for inactives: at the highest dose activation, most hits filed as activators; 320,000 compounds, 2.4% hits; further: % of control where 0% means no effect; nearly all actives have a fitted effect of over 60% in size
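Stably transfected Huh7 (NPC1 promoter→luciferase), 1500 cells/well in Opti-MEM + 10% FBS, 2 h settle, then compound 24 h at 37 °C. Luminescence after 10 min with Amplite reagent.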
SMN2 splice up: qHTS Assay for Enhancers of SMN2 Splice Variant Expression; HEK293 SMN2-luciferase splicing reporter, luminescence, 30-36 h; Potency, µM (highest dose often 46.1 µM), for inactives: at the highest dose activity change, positive = activation, most hits filed as activators; 210,000 compounds, 2.8% hits; AID 1458, 2008; further: % of control where 0% means no effect; nearly all actives have a fitted effect of over 55% in size
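HEK293 cells carry an SMN2 minigene-luciferase reporter in which exon 7 inclusion puts luciferase in frame. Cells were seeded at 2000 cells/well, attached for 10-12 hours, then exposed to compounds for 30-36 hours at 37C before ONE-Glo luminescence.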
Rab9 prom act: qHTS Assay for Rab9 Promoter Activators. Potency, µM (highest dose often 9.22 µM), for the others: top-dose activation, negative = inhibition, actives largely listed as activators. Huh7 Rab9 promoter-luciferase reporter, luminescence, 24 h. AID 485297, 2010. 320,000 compounds, 2.8% hits; further: % of control where 0% means no effect; nearly all actives have a fitted effect of over 60% in size
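Measured in stably transfected Huh7 cells bearing a Rab9 promoter–luciferase construct: 24 h compound treatment at 37 °C, followed by luminescence detection.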
ELG1 genotoxic: qHTS screen for small molecules that induce genotoxicity in human embryonic kidney (HEK293T) cells expressing luciferase-tagged ELG1; HEK293T ELG1-luciferase reporter, luminescence, 16 h; Potency, µM (doses to about 46 µM), without a hit: at the highest dose activity change, positive = activation, actives largely listed as activators; 330,000 compounds, 1.3% hits; AID 504466, 2011; further: % of control where 0% means no effect; nearly all actives have a fitted effect of over 60% in size
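HEK293T cells expressing luciferase-tagged ELG1 were exposed to compound or DMSO vehicle for 16 hr at 37 °C and 5% CO2. Luciferase activity was then measured with ONE-Glo after 30 min at room temperature.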
The depositor's hits bear a star. Sampled rows, rich in hits. Any-hit rate of the full collection: about 9.3%. The call rests on the fitted dose curve; in most records, active means well fitted curve in the direction sought with a large enough effect; inconclusive means small, poorly fitted or top-dose-only effect, or another doubt; inactive means no such curve, though single readings can be large; an effect the other way counts as inactive or inconclusive. Potency means the concentration at half of the fitted maximal effect.

Screening Nc1c(O)ccc2c1C(=O)c1ccccc1C2=O returned ELG1 DNA repair inconclusive, FLuc modulator 17µM*, NPC1 promoter act 14%, SMN2 splice up 29%, Rab9 prom act 2% and ELG1 genotoxic 10%.
Screening COc1ccc(-c2nc(-c3ccccc3)nc(N3CCN(C)CC3)c2C#N)cc1 returned ELG1 DNA repair 21µM*, FLuc modulator 0%, NPC1 promoter act -9%, SMN2 splice up -16%, Rab9 prom act 11% and ELG1 genotoxic -6%.
Screening O=C(C1CCCO1)N1CCN(S(=O)(=O)c2cc(C(F)(F)F)ccc2Cl)CC1 (configuration not stated) returned ELG1 DNA repair 1%, FLuc modulator 2%, NPC1 promoter act 0%, Rab9 prom act 0% and ELG1 genotoxic -1%.
CCN(C[C@H]1N[C@@](C)(C(=O)OC)[C@H]2C(=O)N(C)C(=O)[C@@H]12)C(=O)Nc1ccc(Cl)cc1 was read as ELG1 DNA repair 0% and ELG1 genotoxic -3%.
Cn1c(=O)n(/N=C/c2ccccc2)c2ccccc21 was read as ELG1 DNA repair inconclusive, FLuc modulator 15µM*, NPC1 promoter act 27%, SMN2 splice up inconclusive, Rab9 prom act 17% and ELG1 genotoxic 2%.
`Cc1cc(C)cc(N(CC(=O)NCc2ccc(F)cc2)C(=O)CCC(=O)Nc2ccccn2)c1` gave ELG1 DNA repair inconclusive, FLuc modulator 3%, NPC1 promoter act -2%, Rab9 prom act -4% and ELG1 genotoxic -1%.
`Cc1c(NC(=O)c2ccc3c(c2)OCO3)cccc1-c1nc2ccccc2o1` gave ELG1 DNA repair inconclusive, FLuc modulator 9.5µM*, NPC1 promoter act -4%, SMN2 splice up -11%, Rab9 prom act 0% and ELG1 genotoxic -8%.
For Cc1ccc(-c2nc(-c3cccnc3)sc2CC(=O)Nc2ccc3nc(C)sc3c2)cc1 the results were ELG1 DNA repair 18µM*, FLuc modulator -8%, NPC1 promoter act -1%, SMN2 splice up -5%, Rab9 prom act 3% and ELG1 genotoxic -1%.
`Brc1ccc2[nH]c3c(c2c1)CCC3` gave ELG1 DNA repair inconclusive, FLuc modulator -3%, NPC1 promoter act -4%, Rab9 prom act 2% and ELG1 genotoxic -3%.
C=CCC[C@@H](Cc1ccc(F)cc1)C(=O)OC[C@@H](NC(=O)[C@@H](CC=C)CC(=O)N(CCO)Cc1ccccc1)c1ccccc1 was read as ELG1 DNA repair 21µM* and ELG1 genotoxic -10%.
O=C1C(C=NCc2ccncc2)=C(O)c2ccccc21 was read as ELG1 DNA repair 28%, FLuc modulator -15%, NPC1 promoter act 0%, SMN2 splice up 11%, Rab9 prom act 19% and ELG1 genotoxic 14%.
For Cc1cccc(N(Cc2ccccc2)C(=O)Cc2ccc(S(=O)(=O)N3CCOCC3)s2)c1 the results were ELG1 DNA repair inconclusive, FLuc modulator 1%, NPC1 promoter act 0%, Rab9 prom act -9% and ELG1 genotoxic -6%.
Screening O=C(CCCCCn1c(=S)[nH]c2ccc(N3CCOCC3)cc2c1=O)NCc1cccc(Cl)c1 returned ELG1 DNA repair inconclusive, FLuc modulator 2%, NPC1 promoter act -5%, Rab9 prom act 0% and ELG1 genotoxic 7%.
`O=C(Nc1ccc2c(c1)OCCO2)c1cc(-n2cnnc2)ccc1Cl` gave ELG1 DNA repair -1%, FLuc modulator -14%, NPC1 promoter act 1%, SMN2 splice up 15%, Rab9 prom act -2% and ELG1 genotoxic 3%.
Screening N/C(=N\OC(=O)C1CCCCC1)c1cccnc1 returned ELG1 DNA repair 22%, FLuc modulator 19µM*, NPC1 promoter act 7%, SMN2 splice up -8%, Rab9 prom act 6% and ELG1 genotoxic 3%.
For Cc1ccc(-c2nc3cc(N)ccc3o2)cc1 the results were ELG1 DNA repair inconclusive, FLuc modulator 0.6µM*, NPC1 promoter act 0.45µM*, SMN2 splice up 0.71µM*, Rab9 prom act 0.45µM* and ELG1 genotoxic 0.33µM*.
For COc1ccc(CCNC(=O)C2c3ccccc3C(=O)N2Cc2ccccc2)cc1OC (configuration not stated) the results were FLuc modulator -5%.
Screening CCOc1ccc(-c2ccc(CO)o2)cc1N returned FLuc modulator 15µM*.
Screening COc1ccc(NC(=O)c2cc(-c3ccccc3O)no2)cc1 returned FLuc modulator -11%.
For COc1cccc(C(=O)Nc2ccccc2N2CCN(C(=O)c3ccccc3)CC2)c1 the results were ELG1 DNA repair 23µM* and ELG1 genotoxic -7%.
Screening Cc1cccc(Cn2cc(S(=O)(=O)c3ccc(Cl)cc3)c(=O)c3cc4c(cc32)OCO4)c1 returned FLuc modulator -4% and SMN2 splice up -7%.
`Cc1ccc(C2=NN3C(C2)c2ccccc2OC32C(=O)Nc3ccccc32)cc1` (configuration not stated) gave ELG1 DNA repair inconclusive, FLuc modulator 15µM*, NPC1 promoter act 2.5µM*, SMN2 splice up inconclusive, Rab9 prom act inconclusive and ELG1 genotoxic inconclusive.
`Cc1cc(C(=O)OCC(=O)N2CC(C)OC(C)C2)c2ccccc2n1` (configuration not stated) gave ELG1 DNA repair 11%, FLuc modulator 6%, NPC1 promoter act -4%, Rab9 prom act 1% and ELG1 genotoxic -1%.
For Cc1ccc(C(=O)Nc2nc(-c3cc(Cl)sc3Cl)cs2)cc1 the results were ELG1 DNA repair 9.2µM*, FLuc modulator 9.5µM*, NPC1 promoter act -1%, SMN2 splice up -69%, Rab9 prom act -11% and ELG1 genotoxic 6%.
Screening COc1ccc(/C=C/C(=O)NC(=S)NNC(=O)c2cnccn2)cc1 returned ELG1 DNA repair inconclusive, FLuc modulator 17µM*, NPC1 promoter act -15%, Rab9 prom act -24% and ELG1 genotoxic inconclusive.
For COC(=O)c1ccc(OC(=O)c2cccs2)cc1 the results were ELG1 DNA repair -19%, FLuc modulator 24µM*, NPC1 promoter act -21%, SMN2 splice up 7%, Rab9 prom act 3% and ELG1 genotoxic 3%.
